From PubChem BioAssay AID841 (Emory University Molecular Libraries Screening Center, 2007) come the findings set out here.

SMILES strings stand for the structures. In all, about 140,000 compounds went through this assay and about 2,100 (1.5%) were called active. The sample as a whole holds a higher share of actives than the screen did. Values without a mark were called inactive. Cut-off read from the data, not from the text of the source: active = protection mostly above about 24% (no sharp cut-off); inactive = mostly below about 26%.

The test can be described thus: compounds protecting cells from measles virus cytopathic effect, primary screen, measles RdRp inhibitor project, single point, MLSMR library, absorbance (AID 841). Conditions: Measles virus-infected cells, CPE protection, at 4 µM, active compounds read high. On the technique in general: Damage to the host cells serves as the signal in cytopathic effect assays.
On to `Cc1ccc(S(=O)(=O)N2CCCC2C(=O)OCc2nc3sc(C)c(C)c3c(=O)[nH]2)cc1` (centres undefined), for which the protection (pct of control) is 4.09%.

Turning to `COc1ccc(OC)c(/C=N/NC(=O)CSc2nnc(C)n2-c2ccccc2)c1`, the protection (pct of control) is 6.95%. The value for `Cc1cccc(Cn2c(SCCO)nc3c2c(=O)n(C)c(=O)n3C)c1` was 38.3% (active); that for `CCC(C)NC(=O)c1ccc(N2CCC3(CC2)OCCO3)c([N+](=O)[O-])c1` (centres undefined) was 13.6%. Consider `CC(C)CNC(=O)COC(=O)/C=C/c1ccco1`, for which the protection (pct of control) was 16.1%. The result for `CCOC(=O)N1CCN(CC(=O)c2c(C)[nH]c3ccccc23)CC1` reads 5.34%.

With `O=C(Nc1ccn(Cc2ccc(F)cc2)n1)c1ccncc1`, the protection (pct of control) is 61.8% (active). The result for `Cc1ccnc(N2CCC(C(=O)NC3CCCCCC3)CC2)n1` reads 6.88%. As for `O=C(Cc1ccc(-n2c(=O)[nH]c3ccccc3c2=O)cc1)N1CCN(c2cccc(Cl)c2)CC1`, the protection (pct of control) is 2.23%. The value for `Cc1nc(-c2ccccc2)cn2c1nc1ccccc12` was 23.6%. The value for `COC(=O)[C@H](C)[C@H]1C[C@]1(C)[C@H](NC(=O)OCc1ccccc1)c1ccccc1` was 3.04%.

Take `CC(Oc1ccccc1F)C(=O)NN` (centres undefined): the protection (pct of control) is 17.6%. The value for `CCOC(=O)c1sc(NC(=O)CSc2ncccn2)c(C#N)c1C` was 12.3%; that for `Cc1ccccc1N(C(=O)Cc1cccs1)C(C(=O)NC1CCCCC1)c1cn(C)nc1C` (centres undefined) was 20.1%; that for `O=C(Nc1ccccc1Cl)c1ccccc1S(=O)(=O)c1ccccc1[N+](=O)[O-]` was 2.96%. The result for `CCc1nc(Nc2ccc3nccnc3c2)c2oc3ccccc3c2n1` reads 5.78%. The result for `Oc1ccccc1/C=N/n1c(-c2cccs2)n[nH]c1=S` reads 36.6% (active); that for `CC(=O)NNC1=Nc2ccccc2N(C)C(C)C1` (centres undefined), 14.9%; that for `Cc1cc([N+](=O)[O-])nn1CC(=O)Nc1ccc(Cc2ccncc2)cc1`, 3.88%. Turning to `Cc1ccc(NC(=O)c2sc3nc(N)c(C#N)cc3c2N)cc1`, the protection (pct of control) is 74.1% (active).

Consider `COc1ccc(-c2csc(NC(=O)CCCc3cccs3)n2)cc1`, for which the protection (pct of control) was 37.9%. The value for `Cc1ccnc(N2CCCC(C(=O)Nc3cc(F)ccc3C)C2)n1` (centres undefined) was 46.4% (active). With `O=C1CC(c2cccc(F)c2)C2=C(CCCC2=O)N1` (centres undefined), the protection (pct of control) is 11.2%. The value for `O=C(NNC1CC(=O)N(c2cccc(Cl)c2)C1=O)c1cccnc1` (centres undefined) was 8.5%; that for `CN(CC(=O)Nc1ccc(N2CCOCC2)cc1)CC(=O)Nc1ccccc1[N+](=O)[O-]` was 21%; that for `Cc1nn(C)cc1CNC(=O)Nc1ccc(Cl)cc1` was 8.21%. Turning to `CC1(C)C=C2[C@H]3CC[C@@H]4[C@@]5(C)CCC(=O)C(C)(C)[C@@H]5CC[C@@]4(C)[C@]3(C)CC[C@@]2(C(=O)O)CC1`, the protection (pct of control) was 44.7% (active). The result for `COc1cc(OC)cc(C(=O)Nc2ncc3c(n2)CC(C)(C)CC3=O)c1` reads 9.7%. The result for `O=C(/C=C/c1cnc2ccccc2n1)NC1CCCCCC1` reads 9.7%; that for `CN(C)/C(=N\OC(=O)c1ccccc1)c1nonc1N`, 10.6%.

For the molecule `CCOC(=O)c1c(-c2cccc(C)c2)csc1NC(=O)c1c(-c2ccccc2)noc1C`, the protection (pct of control) was 54.7% (active). The result for `COc1cc(/C=C(/NC(=O)c2ccc(Cl)cc2Cl)C(=O)O)cc(OC)c1OC` reads 8.92%; that for `Cc1nc(Cl)c2oc3ccccc3c2n1`, 18.2%; that for `CCc1cc(-c2n[nH]c(=S)n2CC(C)C)cs1`, 1.82%.

Consider `CC(=O)Nc1ccc(S(=O)(=O)NC2(C(F)(F)F)C(=O)Nc3c2c(=O)[nH]c(=O)n3Cc2ccccc2)cc1` (centres undefined), for which the protection (pct of control) was 10.5%. The result for `COC(=O)c1ccc(C(=O)OC)c(NC(=S)N2CCN(c3cc(Cl)ccc3C)CC2)c1` reads 6.62%; that for `CCOc1ccc(Br)cc1CSC(=N)N`, 25.8% (active); that for `COc1ccc(/C=C/C(=O)Nc2ccc3c(c2)OCCO3)cc1OC`, 18.3%.

Take `Cc1c(C(=O)Nc2cccc(Cl)c2)cn2c(nc3ccccc32)c1C#N`: the protection (pct of control) was 8.24%. The result for `CCC(C)(C)C1CCC(=NNC(=O)c2ccc(Br)o2)CC1` (centres undefined) reads 39% (active); that for `O=S(=O)(/N=C(/Nc1ccccc1)c1ccccc1)c1cccs1`, 4.51%; that for `COc1ccc(NC(=O)CSc2nnc(-c3cccs3)n2Cc2ccco2)cc1OC`, 5.61%. The result for `Cc1ccc(S(=O)(=O)N2CCOCC2)cc1C(=O)NC(=S)N(Cc1ccccc1)C(C)C` reads 21.7%; that for `CCCCC(NS(=O)(=O)c1ccc(C)cc1)C(=O)Oc1ccc2c3c(c(=O)oc2c1)CCC3` (centres undefined), 9.68%. In the case of `CCCc1cc(=O)[nH]c(SCc2cc(=O)oc3c(C)c(C)ccc23)n1`, the protection (pct of control) was 29.1%.

On to `N#CC1(NC(=O)COc2ccc3oc4ccccc4c3c2)CCCCC1`, for which the protection (pct of control) was 21.4%. The result for `CS(=O)(=O)c1ccc2nc(NC(=O)C3CCCCC3)sc2c1` reads 38.1% (active); that for `CCCOC(=O)c1ccc(N2C(=O)c3ccccc3C2=O)cc1`, 1.17%. `C=C(C)c1cccc(C(C)(C)NC(=O)NC2CCCC2)c1`: the protection (pct of control) is 2.05%. The result for `COc1cc(/C=N/n2c(C)n[nH]c2=S)ccc1OCc1ccccc1` reads 79.2% (active); that for `C/C(=N/NC(=O)c1ccc(Br)o1)c1ccc(C)o1`, 13%; that for `CCCCCC(=O)NC(=S)NNC(=O)c1ccc([N+](=O)[O-])cc1`, 3.27%.

Regarding `CCOC(=O)c1c(C)nc(-c2ccccc2)nc1NC(=O)C(C)C`, the protection (pct of control) is 92.6% (active). Consider `CC1(C)CCc2nc(SCc3ccccc3)c(C#N)cc2C1`, for which the protection (pct of control) is 17.7%.

With `Cc1nn(Cc2ccc(F)cc2)c(C)c1NC(=O)c1cccnc1Cl`, the protection (pct of control) was 10.5%. `O=C(CCc1[nH]c2ccccc2c1Sc1ccccc1)N(CCO)CCO`: the protection (pct of control) was 8.37%.

As for `NC1=NC(=O)C(Cc2cccc(Cl)c2Cl)S1` (centres undefined), the protection (pct of control) is 22.3%. Take `COc1cc(/C=C/C(=O)N2c3ccccc3Sc3ccc(C(F)(F)F)cc32)cc(OC)c1OC`: the protection (pct of control) is 2.04%. The value for `Cc1ccc(-c2csc(NC(=O)Cc3cccs3)n2)cc1C` was 42.2% (active); that for `CCOc1ccc(/C=N/NC(=O)C(C)Sc2ccccn2)cc1OCC` (centres undefined) was 3.61%; that for `Cc1nn(-c2ccccc2)c(Cl)c1/C=C/C(=O)c1ccc(O)cc1` was 21.9%. The value for `O=[N+]([O-])c1ccccc1SNc1ccccn1` was 4.84%; that for `COc1ccc(CN2C(=O)CC(Cc3ccc(C)cc3)C2=O)cc1OC` (centres undefined) was 7.23%; that for `CCOc1cc(/C=N/O)ccc1OCc1ccccc1F` was 36.5% (active).
